Assay results taken from PubChem BioAssay (EPA / NIEHS).
Calls of active or inactive are those of the source. How the source made its calls: active means hit-call score of the fitted dose curve at least 0.9, where 1 is the maximum; inactive means score below 0.9.

Assays:
[1] = ATG_CRE_CIS: Attagene CIS-FACTORIAL HepG2 Assay for human cAMP Responsive Element (CRE) binding protein 3 (AID 2282926); settings: HepG2 CRE cis-reporter, Attagene multiplexed mRNA; actives raise or lower the signal
How it was run: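 Readout: fluorescently labelled reporter transcripts resolved by capillary electrophoresis after RT-PCR, taken 24 h post-dosing in transfected HepG2. Endogenous transcription factor activity drives each cis-element reporter; gain or loss of signal fitted relative to DMSO control.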

[2] = target: CCAAT/enhancer-binding protein beta (Homo sapiens) (UniProt P17676); assay: ATG_C_EBP_CIS: Attagene CIS-FACTORIAL HepG2 Assay for human CCAAT/Enhancer Binding Protein (C/EBP) beta (AID 2282927); settings: HepG2 Attagene cis-factorial transcription factor reporter; actives raise or lower the signal
How it was run: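 Changes in reporter mRNA, rather than exogenous chimeric receptor activity, reflect native C/EBP signalling in transfected HepG2 cells dosed for 24 h; transcripts are detected by RT-PCR and capillary electrophoresis.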

[3] = ATG_DR4_LXR_CIS: Attagene CIS-FACTORIAL HepG2 Assay for human Liver X Receptor (LXR), DR4 submotif (AID 2282929); settings: HepG2 Attagene DR4 cis-reporter, mRNA transcription; actives raise or lower the signal
How it was run: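 HepG2 cells were transiently transfected with multiple cis-regulated reporter units and dosed for 24 hours. The DR4 reporter mRNA was quantified by RT-PCR, 6-FAM labelling and capillary electrophoresis. Bidirectional fits used DMSO as baseline.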

[4] = target: Aryl hydrocarbon receptor (Homo sapiens) (UniProt P35869); assay: ATG_Ahr_CIS: Attagene CIS-FACTORIAL HepG2 Assay for human Aryl Hydrocarbon Receptor (Ahr) (AID 2282930); settings: HepG2 AhR cis-factorial reporter transcription; actives raise or lower the signal
How it was run: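 HepG2, transient MRTU (cis) transfection, 24 h exposure. RNA → cDNA → PCR → 6-FAM primer extension → HpaI 2 h 37 C → CE. Fit: bidirectional, DMSO baseline.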

[5] = ATG_AP_1_CIS: Attagene CIS-FACTORIAL HepG2 Assay for human Activator Protein 1 (AP-1) (AID 2282931); settings: HepG2 Attagene cis-factorial AP-1 reporter mRNA; actives raise or lower the signal
How it was run: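 HepG2 cells transiently transfected with cis-element-driven reporter transcription units, dosed for 24 hours. Reporter mRNA measured by RT-PCR, 6-FAM labelling, HpaI digestion and capillary electrophoresis. Bidirectional fitting against DMSO baseline.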

[6] = ATG_AP_2_CIS: Attagene CIS-FACTORIAL HepG2 Assay for human Activator Protein 2 (AP-2) (AID 2282932); settings: HepG2 AP-2 cis-reporter, Attagene transcription factor profiling; actives raise or lower the signal
How it was run: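 Endogenous transcription factor activity is reported through transfected multiplex reporter constructs in HepG2, after 24 h of compound exposure. Transcripts were quantified by RT-PCR and capillary electrophoresis of fluorescent fragments. Bidirectional fit against DMSO.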

[7] = ATG_BRE_CIS: Attagene CIS-FACTORIAL HepG2 Assay for human Bone Morphogenetic Protein (BMP) Response Element (BRE) (AID 2282933); settings: HepG2 BMP response element reporter, Attagene transcription factor profiling; actives raise or lower the signal
How it was run: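 Endogenous transcription factor activity at a BMP response element was monitored in transfected HepG2 cells 24 h after dosing. Fluorescent RT-PCR products were resolved by capillary electrophoresis, and activity was fitted in both directions versus DMSO.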

[8] = target: Transcription factor E2F1 (Homo sapiens) (UniProt Q01094); assay: ATG_E2F_CIS: Attagene CIS-FACTORIAL HepG2 Assay for human E2F Transcription Factor 1 (AID 2282935); settings: HepG2 Attagene cis-reporter, E2F reporter RNA transcripts; actives raise or lower the signal
How it was run: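 Gain or loss of reporter transcript, fitted against DMSO, reflects E2F1-driven transcription. Transiently transfected HepG2 dosed 24 h before RNA isolation. Quantified by fluorescent RT-PCR products separated by capillary electrophoresis.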

[9] = ATG_E_Box_CIS: Attagene CIS-FACTORIAL HepG2 Assay for human Enhancer Box (E-box) (AID 2282936); settings: HepG2 E-box cis-reporter transcription, actives raise or lower the signal
How it was run: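 E-box-driven reporter transcripts measured in transiently transfected HepG2 after 24 h exposure: RNA reverse-transcribed, PCR-amplified, fluorescently labelled, digested and resolved by capillary electrophoresis. Gain or loss relative to DMSO.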

[10] = ATG_M_61_CIS: Attagene CIS-FACTORIAL HepG2 Assay for M61 Transcription Factor (Internal Marker) (AID 2282937); settings: HepG2 Attagene CIS-FACTORIAL M61 internal marker reporter; actives raise or lower the signal
How it was run: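 HepG2 cells transiently transfected with multiplexed cis-promoter reporter units reporting endogenous transcription factor activity, measured 24 h after dosing. Reporter mRNA quantified by RT-PCR and capillary electrophoresis; bidirectional fit against DMSO baseline.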

[11] = ATG_EGR_CIS: Attagene CIS-FACTORIAL HepG2 Assay for human Early Growth Response 1 (EGR1) (AID 2282938); settings: HepG2 Attagene CIS-FACTORIAL EGR reporter mRNA; actives raise or lower the signal
How it was run: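 HepG2 cells transiently transfected with cis-element-driven multiplexed reporter units, dosed for 24 h. EGR1-element reporter mRNA quantified by RT-PCR, 6-FAM labelling, HpaI digestion and capillary electrophoresis; bidirectional fit versus DMSO.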

[12] = ATG_M_19_CIS: Attagene CIS-FACTORIAL HepG2 Assay for M19 Transcription Factor (Internal Marker) (AID 2282939); settings: HepG2 Attagene CIS-FACTORIAL M19 internal marker reporter; actives raise or lower the signal
How it was run: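 Background-control endpoint from a multiplexed HepG2 reporter panel. Cells carrying cis-regulated reporter constructs are treated 24 h, then reporter transcripts are amplified, fluorescently labelled and sized by capillary electrophoresis. DMSO defines baseline.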

[13] = ATG_ERE_CIS: Attagene CIS-FACTORIAL HepG2 Assay for Estrogen Response Element (ERE) (AID 2282940); settings: HepG2 ERE cis-reporter, Attagene RNA transcript; actives raise or lower the signal
How it was run: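 Cells used were human hepatoma HepG2, transfected with multiple reporter transcription units under cis-regulatory promoters. Reporter mRNA, read 24 h post-dosing via fluorescent RT-PCR products on capillary electrophoresis, was fitted bidirectionally relative to DMSO.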

[14] = ATG_Ets_CIS: Attagene CIS-FACTORIAL HepG2 Assay for human Erythroblast Transformation Specific (ETS) (AID 2282941); settings: HepG2 ETS cis-reporter transcription, actives raise or lower the signal
How it was run: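 RT-PCR/capillary electrophoresis fluorescence read-out of reporter mRNA; HepG2 transient multi-reporter transfection; 24 h compound exposure; gain or loss of signal fitted bidirectionally relative to DMSO.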

[15] = target: Hepatocyte nuclear factor 3-beta (Homo sapiens) (UniProt Q9Y261); assay: ATG_FoxA2_CIS: Attagene CIS-FACTORIAL HepG2 Assay for human Forkhead box A2 (FOXA2) (AID 2282942); settings: HepG2 cis-reporter transcription factor activity, 24 h; actives raise or lower the signal
How it was run: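 HepG2 transiently transfected with a multiplexed cis-promoter reporter library read endogenous FOXA2 activity. After 24 h compound exposure, reporter mRNA was quantified by RT-PCR, HpaI digestion and capillary electrophoresis. Bidirectional fit against DMSO.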

[16] = ATG_FoxO_CIS: Attagene CIS-FACTORIAL HepG2 Assay for human Forkhead box O (FoxO) (AID 2282943); settings: HepG2 Attagene cis-reporter, FoxO element, mRNA; actives raise or lower the signal
How it was run: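 Human hepatoma HepG2 cells carry transiently introduced reporter transcription units controlled by cis promoter elements. Chemical treatment lasted 24 h, and mRNA signal was compared with DMSO.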

[17] = ATG_GATA_CIS: Attagene CIS-FACTORIAL HepG2 Assay for human GATA Binding Protein (AID 2282944); settings: HepG2 GATA cis-element reporter, Attagene multiplex mRNA; actives raise or lower the signal
How it was run: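 Endogenous transcription factor activity was captured through cis-promoter-driven reporters in transfected HepG2 cells. After 24 h exposure, reporter transcripts were quantified by RT-PCR with fluorescent capillary electrophoresis, and responses fitted both directions against DMSO.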

[18] = ATG_GLI_CIS: Attagene CIS-FACTORIAL HepG2 Assay for human Zinc Finger Protein GLI1 (AID 2282945); settings: HepG2, Attagene cis-factorial reporter mRNA, GLI element; actives raise or lower the signal
How it was run: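 Bidirectional curve fits relative to DMSO, using reporter mRNA levels from RT-PCR plus capillary electrophoresis. Cells were HepG2 transiently carrying cis-regulated reporter constructs, harvested 24 h after dosing.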

[19] = target: Retinoic acid receptor alpha (Homo sapiens) (UniProt P10276); assay: ATG_DR5_RAR_CIS: Attagene CIS-FACTORIAL HepG2 Assay for human Retinoic Acid Receptor Alpha (RARE), DR5 submotif (AID 2282934); settings: HepG2 Attagene cis-factorial RARE DR5 reporter, mRNA; actives raise or lower the signal
How it was run: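 HepG2, transient cis-reporter transfection, 24 h exposure. mRNA readout: RT-PCR, FAM label, HpaI cut, capillary electrophoresis. DMSO baseline, gain/loss fitting.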

[20] = ATG_CMV_CIS: Attagene CIS-FACTORIAL HepG2 Assay for human CMV (Internal Marker) (AID 2282928); settings: HepG2 CMV promoter reporter, transcription factor profiling; actives raise or lower the signal;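 further: endpoint acts as a background internal control marker rather than a target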
How it was run: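 Readout: fluorescent reporter cDNA fragments separated by capillary electrophoresis after RT-PCR and HpaI cut. Cells: HepG2 carrying transfected cis-promoter reporter constructs, dosed 24 h. Endpoint serves as background internal-marker control, fit bidirectionally versus DMSO.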

Measured: AC50

Chain of Hepatocyte nuclear factor 3-beta (Homo sapiens) (Q9Y261 whole entry, looked up): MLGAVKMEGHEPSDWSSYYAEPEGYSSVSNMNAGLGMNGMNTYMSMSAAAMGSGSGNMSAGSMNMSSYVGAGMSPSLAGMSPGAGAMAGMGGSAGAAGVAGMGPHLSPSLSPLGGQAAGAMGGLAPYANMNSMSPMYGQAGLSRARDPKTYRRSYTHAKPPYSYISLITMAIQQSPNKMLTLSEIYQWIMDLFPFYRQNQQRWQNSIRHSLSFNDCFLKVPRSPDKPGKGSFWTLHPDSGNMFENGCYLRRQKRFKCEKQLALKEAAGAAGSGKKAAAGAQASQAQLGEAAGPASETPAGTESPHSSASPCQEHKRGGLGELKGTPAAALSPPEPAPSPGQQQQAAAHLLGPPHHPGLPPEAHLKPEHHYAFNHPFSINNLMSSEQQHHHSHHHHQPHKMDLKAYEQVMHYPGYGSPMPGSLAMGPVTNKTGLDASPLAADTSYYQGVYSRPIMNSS
Chain of Transcription factor E2F1 (Homo sapiens) (Q01094 whole entry, looked up): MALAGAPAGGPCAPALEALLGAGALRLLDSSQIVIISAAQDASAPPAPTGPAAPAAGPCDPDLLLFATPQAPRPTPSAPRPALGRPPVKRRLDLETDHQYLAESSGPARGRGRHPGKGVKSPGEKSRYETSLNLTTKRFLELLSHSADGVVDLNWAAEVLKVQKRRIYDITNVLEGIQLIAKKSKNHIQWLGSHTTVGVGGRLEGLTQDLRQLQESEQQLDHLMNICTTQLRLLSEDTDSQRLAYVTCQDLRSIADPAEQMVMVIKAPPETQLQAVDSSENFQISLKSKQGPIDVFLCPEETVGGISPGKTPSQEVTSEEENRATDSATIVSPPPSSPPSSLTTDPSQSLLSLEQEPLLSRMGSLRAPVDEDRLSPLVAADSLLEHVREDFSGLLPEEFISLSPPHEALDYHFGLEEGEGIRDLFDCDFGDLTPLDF
Chain of Aryl hydrocarbon receptor (Homo sapiens) (P35869 whole entry, looked up): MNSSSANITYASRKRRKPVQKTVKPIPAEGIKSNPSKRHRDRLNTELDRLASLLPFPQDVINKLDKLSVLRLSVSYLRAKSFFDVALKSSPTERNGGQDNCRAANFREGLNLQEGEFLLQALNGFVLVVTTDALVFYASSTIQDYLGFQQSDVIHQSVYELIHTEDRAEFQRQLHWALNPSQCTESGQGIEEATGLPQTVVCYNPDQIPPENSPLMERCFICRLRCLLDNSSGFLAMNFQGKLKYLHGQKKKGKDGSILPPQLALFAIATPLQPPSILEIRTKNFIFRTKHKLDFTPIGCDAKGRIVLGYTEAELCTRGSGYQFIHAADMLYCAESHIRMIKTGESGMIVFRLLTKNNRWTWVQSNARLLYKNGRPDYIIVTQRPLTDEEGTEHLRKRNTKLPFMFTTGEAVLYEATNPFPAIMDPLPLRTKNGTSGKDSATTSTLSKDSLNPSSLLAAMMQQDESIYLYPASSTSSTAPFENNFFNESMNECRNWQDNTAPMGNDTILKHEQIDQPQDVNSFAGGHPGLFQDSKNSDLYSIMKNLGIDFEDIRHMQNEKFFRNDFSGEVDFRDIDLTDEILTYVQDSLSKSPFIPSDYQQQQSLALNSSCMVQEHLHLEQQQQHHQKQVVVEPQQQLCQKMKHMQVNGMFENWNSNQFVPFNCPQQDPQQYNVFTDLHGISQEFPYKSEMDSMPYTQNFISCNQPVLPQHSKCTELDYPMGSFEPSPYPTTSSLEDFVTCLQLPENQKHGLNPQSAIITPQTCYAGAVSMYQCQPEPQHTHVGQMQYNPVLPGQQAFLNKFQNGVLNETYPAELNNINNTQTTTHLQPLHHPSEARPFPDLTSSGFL
Chain of CCAAT/enhancer-binding protein beta (Homo sapiens) (P17676 whole entry, looked up): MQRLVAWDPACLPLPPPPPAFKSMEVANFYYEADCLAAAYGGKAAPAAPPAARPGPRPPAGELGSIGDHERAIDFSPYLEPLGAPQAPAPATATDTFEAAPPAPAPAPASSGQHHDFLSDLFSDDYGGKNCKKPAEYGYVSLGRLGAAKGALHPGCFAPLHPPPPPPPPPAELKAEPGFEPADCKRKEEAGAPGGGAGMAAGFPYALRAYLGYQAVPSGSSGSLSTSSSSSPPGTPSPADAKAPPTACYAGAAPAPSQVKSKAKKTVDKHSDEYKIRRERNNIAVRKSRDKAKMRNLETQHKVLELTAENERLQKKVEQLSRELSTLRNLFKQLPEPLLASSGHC
Chain of Retinoic acid receptor alpha (Homo sapiens) (P10276 whole entry, looked up): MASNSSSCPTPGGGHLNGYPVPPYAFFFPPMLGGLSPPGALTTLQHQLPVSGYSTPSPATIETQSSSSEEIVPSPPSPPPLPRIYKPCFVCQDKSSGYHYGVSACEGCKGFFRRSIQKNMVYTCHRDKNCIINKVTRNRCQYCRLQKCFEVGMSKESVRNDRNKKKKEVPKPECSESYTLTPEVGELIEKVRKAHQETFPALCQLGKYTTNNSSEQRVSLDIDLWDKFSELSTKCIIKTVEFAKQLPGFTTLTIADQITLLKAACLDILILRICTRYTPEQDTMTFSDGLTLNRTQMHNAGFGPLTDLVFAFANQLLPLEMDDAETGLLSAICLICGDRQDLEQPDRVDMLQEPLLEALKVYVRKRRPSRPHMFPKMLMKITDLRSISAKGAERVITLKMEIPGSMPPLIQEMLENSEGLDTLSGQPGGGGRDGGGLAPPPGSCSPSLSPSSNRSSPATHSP

O=C(OCc1ccccc1)C(=O)OCc1ccccc1
inactive: [1] | [2] | [3] | [4] | [5] | [6] | [7] | [8] | [9] | [10] | [11] | [12] | [13] | [14] | [15] | [16] | [17] | [18]

CCCCCCCCCCCCCCCC(=O)OC[C@H](O)[C@H]1OC(=O)C(O)=C1O
inactive: [5] | [6] | [8] | [9] | [10] | [11] | [12] | [13] | [14] | [16] | [17] | [18]
active: [1] 29.3 µM | [2] 67.7 µM | [3] 76.2 µM | [4] 78 µM | [7] 9.68 µM | [15] 159 µM

COc1cc(C)cc(O)c1
inactive: [1] | [2] | [3] | [4] | [5] | [6] | [7] | [8] | [9] | [10] | [11] | [12] | [14] | [15] | [16] | [17] | [18]

Nc1cc([N+](=O)[O-])ccc1O
inactive: [1] | [2] | [3] | [5] | [6] | [7] | [8] | [9] | [10] | [11] | [12] | [14] | [15] | [17] | [18]
active: [4] 100 µM

CCCCCC=CCC(=O)OC
inactive: [1] | [2] | [3] | [4] | [5] | [6] | [19] | [8] | [9] | [10] | [11] | [12] | [14] | [15] | [16] | [17] | [18]

Cc1ccc(S)cc1
inactive: [1] | [2] | [4] | [6] | [8] | [9] | [10] | [11] | [12] | [13] | [14] | [15] | [16] | [17] | [18]
active: [3] 59.7 µM | [5] 119 µM | [7] 100 µM

C=CC(C)(CCC=C(C)C)OC=O (configuration not stated)
inactive: [1] | [2] | [3] | [4] | [5] | [6] | [7] | [8] | [9] | [10] | [11] | [13] | [14] | [16] | [17] | [18]

CC(=O)C(=O)O
inactive: [1] | [2] | [3] | [4] | [5] | [7] | [8] | [9] | [10] | [11] | [14] | [15] | [16] | [17] | [18]

O=C(O)Cc1cccc2ccccc12
inactive: [1] | [2] | [3] | [4] | [5] | [6] | [7] | [8] | [9] | [10] | [11] | [12] | [14] | [15] | [16] | [17] | [18]

C/C=C(\C)C(=O)OCc1ccccc1
inactive: [1] | [2] | [3] | [4] | [5] | [6] | [7] | [8] | [9] | [10] | [11] | [12] | [14] | [15] | [16] | [17] | [18]

COC(C(=O)O)c1ccccc1 (configuration not stated)
inactive: [1] | [2] | [3] | [4] | [5] | [6] | [7] | [8] | [9] | [10] | [11] | [12] | [14] | [15] | [17] | [18]

CC(=O)c1c(C)cc(C(C)(C)C)cc1C
inactive: [2] | [20] | [3] | [4] | [5] | [6] | [7] | [19] | [8] | [9] | [10] | [11] | [12] | [14] | [15] | [16] | [17] | [18]

CCCCC(CC)COCCC#N (configuration not stated)
inactive: [1] | [2] | [3] | [4] | [5] | [6] | [7] | [8] | [9] | [10] | [11] | [12] | [17] | [18]
